Results as given in ChEMBL document CHEMBL3988442, “University of Dundee, Small-Polar-MMV Screening Library” (2021).

Each compound was assayed against AMP-activated protein kinase, AMPK (Homo sapiens) (UniProt P54646+O43741+P54619+Q9UGJ0+Q9Y478+Q13131+Q9UGI9) (assay: AMP-dependent Kinase enzyme assay. An in vitro enzyme assay that detects ADP turnover that is directly proportional to AMPK activity. This uses naive AMPK that is activated during the assay with MK-8722). Details: 30 µM.
Format: functional
Parameters: scale not given: direction of the effect not stated beside the values
For `O=C(c1cccnc1)N1CCC(Oc2cccc(C(F)(F)F)c2)CC1`, the Percent Effect was -1.51%.
For `Cc1ccccc1-c1noc(-c2ccc(NCC3COCCO3)nc2)n1` (stereo not given), the Percent Effect was 6.52%.
Compound `CCNC(=O)CN1CCc2c(Br)ccc(F)c2C1` has a Percent Effect of -1.06%.
`CC(=O)N1CCC1c1nc(-c2ccc(C)s2)no1` (stereo not given) showed a Percent Effect of 7.59%.
For `Cc1ccc(OCC2CCCN(C(=O)c3csc(CN(C)C)n3)C2)cc1` (stereo not given), the Percent Effect was 14.7%.
`COc1ccc2c(c1)OCC(CNC1CCc3ncnn3C1)=C2` (stereo not given) was tested, and the Percent Effect was 7.82%.
With `Cc1nn(C)c2nc(N3CCCC3c3nccs3)sc12` (stereo not given) the Percent Effect was -1.47%.
`CNC(=O)c1cccnc1NCc1ccc(Cn2cccn2)cc1` was tested, and the Percent Effect was -3.46%.
With `COCCN1C[C@H]2CC[C@@H]1CN(C(=O)CCc1n[nH]c(C)c1C)C2` the Percent Effect was -0.161%.
For `Cc1[nH]nc(CCC(=O)N2CCc3c(nc[nH]c3=O)C2)c1C`, the Percent Effect was 4.58%.
Work on `Cn1ccnc1CNC(=O)CC1CCCCO1` (stereo not given) yielded a Percent Effect of -3.14%.
For `Cc1ocnc1C(=O)N1CC[C@@]2(O)CCN(C(=O)N3CCCC3)C[C@H]2C1`, the Percent Effect was 6.59%.
`COc1ccccc1Oc1ncccc1CNC(=O)C1COC(=O)N1` (stereo not given) was tested, and the Percent Effect was -13.1%.
With `CC(C)c1nn(C)cc1CNCc1cccc(N(C)C)c1` the Percent Effect was -15.4%.
`Cn1cc(CCCN2CCCC(c3cc(C(F)(F)F)[nH]n3)C2)cn1` (stereo not given) was tested, and the Percent Effect was -0.434%.
With `O=C(CC1CCc2ccccc21)NC1(C(=O)O)CCCC1` (stereo not given) the Percent Effect was -6.64%.
Compound `CN(C)c1nc(N)nc(CN2CCCC(c3ccccc3)CC2)n1` (stereo not given) has a Percent Effect of -3.69%.
For `O=C(Nc1ccccc1C(=O)NCCCN1CCOCC1)c1ccco1`, the Percent Effect was 0.765%.
`COc1ccc([C@@H]2CN(C(=O)CCCc3cn[nH]c3)C[C@H]2N(C)C)cc1` gave a Percent Effect of 2.77%.
Compound `CCc1cc(NCCCNS(C)(=O)=O)nc(-c2ccncc2)n1` has a Percent Effect of -3.23%.
